Reference: the supplement of paper PMC11732987, “Enantioselective OTUD7B fragment discovery through chemoproteomics screening and high-throughput optimisation” (Communications Chemistry, 2025)

Experiments:
Test in all cases: log2 ratio of Biotin-Ahx-Ub-VS probe labelling (fragment/DMSO); higher = less target engagement (more negative = stronger competition), active = hit call of the paper (q ≤ 0.05, log2 ratio ≤ -1)
Settings in all cases: compound concentration: 200 uM; treatment time: 3 h
USP19 = molecular target: T1, USP19 (UniProt O94966)
T1 sequence (whole entry): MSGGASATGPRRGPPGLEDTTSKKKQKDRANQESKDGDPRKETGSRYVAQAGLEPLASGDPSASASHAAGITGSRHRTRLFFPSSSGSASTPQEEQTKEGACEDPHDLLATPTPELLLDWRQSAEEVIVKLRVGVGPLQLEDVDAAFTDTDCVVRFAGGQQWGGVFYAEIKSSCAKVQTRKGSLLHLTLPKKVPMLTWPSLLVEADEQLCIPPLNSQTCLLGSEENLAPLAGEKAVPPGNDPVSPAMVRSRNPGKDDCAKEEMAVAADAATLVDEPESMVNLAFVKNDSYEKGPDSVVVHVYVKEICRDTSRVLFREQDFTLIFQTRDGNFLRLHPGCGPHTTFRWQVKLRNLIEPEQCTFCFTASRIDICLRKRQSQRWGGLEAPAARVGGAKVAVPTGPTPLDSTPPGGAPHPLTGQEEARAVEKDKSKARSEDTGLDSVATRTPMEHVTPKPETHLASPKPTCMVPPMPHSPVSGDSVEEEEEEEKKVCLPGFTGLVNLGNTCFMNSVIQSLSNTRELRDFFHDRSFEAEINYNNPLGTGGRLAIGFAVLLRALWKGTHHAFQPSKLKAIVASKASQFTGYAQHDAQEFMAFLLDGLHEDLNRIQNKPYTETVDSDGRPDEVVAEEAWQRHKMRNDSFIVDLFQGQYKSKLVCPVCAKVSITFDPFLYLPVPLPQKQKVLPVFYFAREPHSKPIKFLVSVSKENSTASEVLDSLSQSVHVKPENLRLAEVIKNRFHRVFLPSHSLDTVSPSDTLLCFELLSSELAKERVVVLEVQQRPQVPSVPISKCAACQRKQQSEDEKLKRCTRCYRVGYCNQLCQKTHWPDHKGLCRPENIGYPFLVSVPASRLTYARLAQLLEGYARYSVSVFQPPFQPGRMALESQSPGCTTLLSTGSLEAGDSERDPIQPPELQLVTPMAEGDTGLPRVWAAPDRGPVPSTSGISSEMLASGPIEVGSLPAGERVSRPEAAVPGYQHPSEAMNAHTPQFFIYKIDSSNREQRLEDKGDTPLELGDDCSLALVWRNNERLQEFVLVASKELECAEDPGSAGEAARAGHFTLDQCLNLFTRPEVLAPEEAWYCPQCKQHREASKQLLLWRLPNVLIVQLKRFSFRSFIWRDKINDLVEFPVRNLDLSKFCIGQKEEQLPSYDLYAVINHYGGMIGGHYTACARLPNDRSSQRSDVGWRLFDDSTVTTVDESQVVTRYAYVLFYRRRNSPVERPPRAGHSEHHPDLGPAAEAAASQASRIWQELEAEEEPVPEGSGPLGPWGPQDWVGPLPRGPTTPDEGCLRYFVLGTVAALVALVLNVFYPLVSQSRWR
Procedure, shortened: (§1)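 Triplicate samples of HEK293T lysate, 495 µg each, received fragment at 200 µM or vehicle for 3 h, followed by Biotin-Ahx-Ub-VS (0.5 µM final) for 1 h. After NeutrAvidin enrichment of labelled DUBs and LysC/trypsin digestion, peptides were run by diaPASEF LC-MS/MS. The values are average log2 fragment/vehicle ratios from global-median-normalised Spectronaut label-free quantities, tested by unpaired t-test on proteins having ≥2 unique peptides.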

USP22 = molecular target: T2, USP22 (UniProt Q9UPT9)
T2 sequence (whole entry): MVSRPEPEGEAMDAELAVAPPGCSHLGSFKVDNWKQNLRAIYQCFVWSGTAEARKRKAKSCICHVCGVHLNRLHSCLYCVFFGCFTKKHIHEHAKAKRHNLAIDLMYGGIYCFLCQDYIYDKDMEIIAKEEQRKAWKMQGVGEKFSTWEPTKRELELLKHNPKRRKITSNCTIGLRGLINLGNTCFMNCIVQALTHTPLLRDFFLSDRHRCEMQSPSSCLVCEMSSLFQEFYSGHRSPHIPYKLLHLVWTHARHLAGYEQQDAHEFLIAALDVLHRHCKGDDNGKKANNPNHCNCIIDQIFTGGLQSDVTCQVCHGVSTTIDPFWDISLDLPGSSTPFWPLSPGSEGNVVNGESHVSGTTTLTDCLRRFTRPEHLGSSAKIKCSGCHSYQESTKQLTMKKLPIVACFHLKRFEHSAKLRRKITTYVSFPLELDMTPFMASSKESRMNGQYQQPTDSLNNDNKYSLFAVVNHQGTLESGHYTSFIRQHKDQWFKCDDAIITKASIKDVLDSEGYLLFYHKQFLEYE
Procedure, shortened: as §1

USP24 = USP24 (UniProt Q9UPU5)
Procedure, shortened: as §1

USP25 = molecular target: T3, USP25 (UniProt Q9UHP3)
T3 sequence (whole entry): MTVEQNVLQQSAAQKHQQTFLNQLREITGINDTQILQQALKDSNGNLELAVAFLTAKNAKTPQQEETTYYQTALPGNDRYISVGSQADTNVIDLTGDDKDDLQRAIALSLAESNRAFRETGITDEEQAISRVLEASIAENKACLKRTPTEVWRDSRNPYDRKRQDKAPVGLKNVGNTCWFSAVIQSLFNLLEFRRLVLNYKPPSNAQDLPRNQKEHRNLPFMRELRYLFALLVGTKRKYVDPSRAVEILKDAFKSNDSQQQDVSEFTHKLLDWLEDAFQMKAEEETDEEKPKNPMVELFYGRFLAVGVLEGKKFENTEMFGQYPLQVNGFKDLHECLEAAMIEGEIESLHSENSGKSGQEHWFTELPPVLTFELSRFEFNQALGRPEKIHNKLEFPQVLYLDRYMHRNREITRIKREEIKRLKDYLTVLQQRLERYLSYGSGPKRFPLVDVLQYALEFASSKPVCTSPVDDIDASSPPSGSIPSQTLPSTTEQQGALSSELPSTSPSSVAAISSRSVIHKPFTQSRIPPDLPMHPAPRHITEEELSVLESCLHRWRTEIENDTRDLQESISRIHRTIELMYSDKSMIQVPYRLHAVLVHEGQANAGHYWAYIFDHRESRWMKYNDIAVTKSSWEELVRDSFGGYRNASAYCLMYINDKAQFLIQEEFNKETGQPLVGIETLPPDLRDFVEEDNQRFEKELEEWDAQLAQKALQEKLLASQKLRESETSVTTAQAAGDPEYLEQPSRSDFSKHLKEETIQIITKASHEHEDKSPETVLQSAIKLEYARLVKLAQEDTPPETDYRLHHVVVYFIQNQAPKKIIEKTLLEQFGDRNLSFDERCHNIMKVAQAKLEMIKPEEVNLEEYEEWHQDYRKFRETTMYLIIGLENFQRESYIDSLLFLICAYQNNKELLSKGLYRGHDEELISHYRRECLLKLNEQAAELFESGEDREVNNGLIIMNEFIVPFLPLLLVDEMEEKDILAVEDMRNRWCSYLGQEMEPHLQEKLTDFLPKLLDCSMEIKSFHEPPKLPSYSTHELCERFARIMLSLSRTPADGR
Procedure, shortened: as §1

USP28 = molecular target: T4, USP28 (UniProt Q96RU2)
T4 sequence (whole entry): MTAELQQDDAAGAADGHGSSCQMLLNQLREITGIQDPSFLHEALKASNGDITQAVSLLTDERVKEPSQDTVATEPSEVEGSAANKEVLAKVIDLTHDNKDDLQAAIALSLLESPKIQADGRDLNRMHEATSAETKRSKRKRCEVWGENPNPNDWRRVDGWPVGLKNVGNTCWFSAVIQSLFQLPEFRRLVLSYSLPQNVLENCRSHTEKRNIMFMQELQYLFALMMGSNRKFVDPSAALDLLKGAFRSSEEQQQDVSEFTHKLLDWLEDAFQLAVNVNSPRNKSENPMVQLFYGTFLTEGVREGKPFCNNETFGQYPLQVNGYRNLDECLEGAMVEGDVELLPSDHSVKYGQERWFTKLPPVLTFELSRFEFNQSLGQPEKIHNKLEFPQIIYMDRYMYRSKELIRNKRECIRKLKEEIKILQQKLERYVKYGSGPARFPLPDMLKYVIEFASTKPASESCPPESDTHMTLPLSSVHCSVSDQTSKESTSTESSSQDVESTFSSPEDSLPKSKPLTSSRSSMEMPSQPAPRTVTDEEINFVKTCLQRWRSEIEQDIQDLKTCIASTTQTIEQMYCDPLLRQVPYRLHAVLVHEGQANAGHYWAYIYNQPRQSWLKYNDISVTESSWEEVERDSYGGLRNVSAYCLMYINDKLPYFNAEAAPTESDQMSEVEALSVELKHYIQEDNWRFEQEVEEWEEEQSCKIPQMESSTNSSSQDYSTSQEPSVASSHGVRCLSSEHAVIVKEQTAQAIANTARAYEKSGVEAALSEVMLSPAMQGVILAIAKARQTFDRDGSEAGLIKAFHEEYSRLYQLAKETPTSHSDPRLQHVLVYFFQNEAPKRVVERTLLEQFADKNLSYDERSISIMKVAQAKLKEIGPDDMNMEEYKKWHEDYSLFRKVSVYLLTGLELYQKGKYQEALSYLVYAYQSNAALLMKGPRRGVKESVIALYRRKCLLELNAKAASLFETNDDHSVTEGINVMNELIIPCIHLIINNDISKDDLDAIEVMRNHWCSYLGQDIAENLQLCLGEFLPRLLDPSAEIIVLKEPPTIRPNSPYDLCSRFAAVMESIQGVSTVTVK
Procedure, shortened: as §1

Measured: log2 ratio of Biotin-Ahx-Ub-VS probe labelling

Sequence of USP24 (Q9UPU5 whole entry): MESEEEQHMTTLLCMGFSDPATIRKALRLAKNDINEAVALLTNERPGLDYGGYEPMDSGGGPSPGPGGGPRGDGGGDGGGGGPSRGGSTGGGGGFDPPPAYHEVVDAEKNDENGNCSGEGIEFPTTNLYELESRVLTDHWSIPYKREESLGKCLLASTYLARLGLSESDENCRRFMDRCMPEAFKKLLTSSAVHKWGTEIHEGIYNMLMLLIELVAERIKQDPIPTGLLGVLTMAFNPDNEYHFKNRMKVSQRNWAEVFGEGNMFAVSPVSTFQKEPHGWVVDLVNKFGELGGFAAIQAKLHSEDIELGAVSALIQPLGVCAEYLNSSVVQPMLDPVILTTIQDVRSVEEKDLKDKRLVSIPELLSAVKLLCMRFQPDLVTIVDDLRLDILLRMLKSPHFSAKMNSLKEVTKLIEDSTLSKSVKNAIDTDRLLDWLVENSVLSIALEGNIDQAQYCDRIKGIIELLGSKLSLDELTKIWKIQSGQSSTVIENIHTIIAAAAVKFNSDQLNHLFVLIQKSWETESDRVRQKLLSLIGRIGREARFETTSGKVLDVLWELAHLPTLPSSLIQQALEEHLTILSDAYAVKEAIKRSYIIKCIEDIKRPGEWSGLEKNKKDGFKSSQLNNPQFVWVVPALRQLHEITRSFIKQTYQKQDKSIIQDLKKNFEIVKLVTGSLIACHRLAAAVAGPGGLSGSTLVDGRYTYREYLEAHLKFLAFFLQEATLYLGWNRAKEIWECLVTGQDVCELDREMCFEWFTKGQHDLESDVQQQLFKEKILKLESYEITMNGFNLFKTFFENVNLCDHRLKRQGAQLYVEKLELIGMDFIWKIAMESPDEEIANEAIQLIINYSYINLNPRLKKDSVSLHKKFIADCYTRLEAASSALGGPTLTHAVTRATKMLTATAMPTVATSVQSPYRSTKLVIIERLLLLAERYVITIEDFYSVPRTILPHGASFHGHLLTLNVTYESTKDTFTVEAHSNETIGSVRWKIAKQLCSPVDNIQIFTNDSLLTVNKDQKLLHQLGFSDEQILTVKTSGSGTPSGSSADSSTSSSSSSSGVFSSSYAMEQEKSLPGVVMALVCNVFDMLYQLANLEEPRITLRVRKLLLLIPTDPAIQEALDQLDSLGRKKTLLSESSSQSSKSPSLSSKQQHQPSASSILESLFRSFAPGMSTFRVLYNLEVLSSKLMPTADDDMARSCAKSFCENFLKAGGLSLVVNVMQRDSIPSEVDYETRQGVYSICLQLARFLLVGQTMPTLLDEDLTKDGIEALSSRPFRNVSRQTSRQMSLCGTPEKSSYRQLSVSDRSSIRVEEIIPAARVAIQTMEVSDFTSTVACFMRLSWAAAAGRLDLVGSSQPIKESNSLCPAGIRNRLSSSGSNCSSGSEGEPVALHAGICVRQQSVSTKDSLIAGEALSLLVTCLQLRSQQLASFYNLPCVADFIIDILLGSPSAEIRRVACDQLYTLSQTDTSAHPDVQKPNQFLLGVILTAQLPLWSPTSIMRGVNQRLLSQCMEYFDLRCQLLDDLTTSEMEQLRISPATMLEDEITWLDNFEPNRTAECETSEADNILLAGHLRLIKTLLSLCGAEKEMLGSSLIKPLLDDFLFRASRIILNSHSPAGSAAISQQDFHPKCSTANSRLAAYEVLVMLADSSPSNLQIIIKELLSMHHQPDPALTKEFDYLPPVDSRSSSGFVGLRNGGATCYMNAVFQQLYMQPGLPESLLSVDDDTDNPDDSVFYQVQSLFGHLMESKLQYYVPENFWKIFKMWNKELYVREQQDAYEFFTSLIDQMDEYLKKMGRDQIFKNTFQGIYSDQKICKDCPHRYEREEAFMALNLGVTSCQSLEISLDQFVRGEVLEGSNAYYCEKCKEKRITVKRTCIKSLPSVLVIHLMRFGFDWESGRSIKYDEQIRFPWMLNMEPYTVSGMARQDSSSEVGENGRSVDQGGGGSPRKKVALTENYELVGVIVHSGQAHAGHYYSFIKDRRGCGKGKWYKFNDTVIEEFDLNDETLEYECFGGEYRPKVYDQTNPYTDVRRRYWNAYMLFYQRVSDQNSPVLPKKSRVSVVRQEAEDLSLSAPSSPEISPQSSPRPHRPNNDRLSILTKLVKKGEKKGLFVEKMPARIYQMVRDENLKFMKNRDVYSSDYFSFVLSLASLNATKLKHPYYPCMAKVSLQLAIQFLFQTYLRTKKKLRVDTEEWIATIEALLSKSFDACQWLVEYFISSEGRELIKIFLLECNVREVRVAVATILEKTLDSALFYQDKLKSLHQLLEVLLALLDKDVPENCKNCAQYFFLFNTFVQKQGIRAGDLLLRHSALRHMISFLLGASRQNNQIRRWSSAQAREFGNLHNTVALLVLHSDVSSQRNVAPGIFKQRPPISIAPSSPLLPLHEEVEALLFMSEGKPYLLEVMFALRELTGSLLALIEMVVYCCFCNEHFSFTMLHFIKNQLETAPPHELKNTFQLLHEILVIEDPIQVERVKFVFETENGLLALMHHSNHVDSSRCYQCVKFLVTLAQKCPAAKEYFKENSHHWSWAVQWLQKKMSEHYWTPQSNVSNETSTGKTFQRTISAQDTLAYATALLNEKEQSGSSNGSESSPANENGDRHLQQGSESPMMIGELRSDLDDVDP

Cc1nnc(C(NC(=O)CCl)c2ccccc2)n1C (stereo not given)
inactive: USP19 0.626 | USP22 0.332 | USP24 0.636 | USP25 0.465 | USP28 0.507
